Compound activity deposited in PubChem by National Center for Advancing Translational Sciences (NCATS).
SMN2 splice up = SMN2 splice variant enhancement; HEK293 SMN2-luciferase splicing reporter, luminescence, 30-36 h; Potency, µM (top dose mostly 46.1 µM), for the others: at the highest dose activity change, positive = activation, most hits filed as activators; actives 2.8% (n = 210,000); AID 1458; also: % of control where 0% means no effect; nearly all actives have a fitted effect of over 55% in size
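HEK293 cells carry an SMN2 minigene-luciferase reporter in which exon 7 inclusion puts luciferase in frame. Cells were seeded at 2000 cells/well, attached for 10-12 hours, then exposed to compounds for 30-36 hours at 37C before ONE-Glo luminescence.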
FLuc modulator = firefly luciferase modulation, counter-screen for miR-21 project. purified FLuc, Km substrates, luminescence inhibition. P08659. AID 588342. Potency, µM (titrated, usually from 57.5 µM), for inactives: at the top dose activity change, negative = inhibition, most hits filed as inhibitors. actives 6.9% (n = 360,000);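 also: plate controls were vehicle for no effect and reference inhibitor for full effect; nearly all actives have a fitted effect of over 55% in size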
Target sequence (P08659 whole entry, looked up): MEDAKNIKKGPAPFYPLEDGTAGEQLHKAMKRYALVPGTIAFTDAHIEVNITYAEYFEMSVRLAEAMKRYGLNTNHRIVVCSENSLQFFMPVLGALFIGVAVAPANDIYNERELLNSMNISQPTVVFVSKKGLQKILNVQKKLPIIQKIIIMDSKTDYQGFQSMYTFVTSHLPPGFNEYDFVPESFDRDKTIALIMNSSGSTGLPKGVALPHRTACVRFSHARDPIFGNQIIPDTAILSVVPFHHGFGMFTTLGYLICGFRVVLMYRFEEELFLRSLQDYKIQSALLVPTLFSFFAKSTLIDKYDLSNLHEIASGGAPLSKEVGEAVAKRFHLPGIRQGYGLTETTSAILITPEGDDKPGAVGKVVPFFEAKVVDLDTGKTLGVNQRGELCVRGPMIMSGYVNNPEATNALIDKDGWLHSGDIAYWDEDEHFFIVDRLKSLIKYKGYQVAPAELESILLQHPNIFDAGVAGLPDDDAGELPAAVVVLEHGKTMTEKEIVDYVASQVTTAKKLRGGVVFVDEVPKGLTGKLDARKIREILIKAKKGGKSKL
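Purified P. pyralis luciferase, 10 nM final, with Km-level 10 uM D-luciferin and 10 uM ATP in 50 mM Tris acetate pH 7.5, 10 mM Mg acetate, 0.01% Tween-20, 0.05% BSA; 6-point qHTS titration about 60 µM downward; luminescence read.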
NPC1 promoter act = activates the NPC1 promoter. Huh7 NPC1 promoter luciferase reporter, 24 h. Potency, µM (highest dose often 9.22 µM), for inactives: at the highest dose activation, usual class: activators. actives 2.4% (n = 320,000). AID 485313; also: % of control where 0% means no effect; nearly all actives have a fitted effect of over 60% in size
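Stably transfected Huh7 (NPC1 promoter→luciferase), 1500 cells/well in Opti-MEM + 10% FBS, 2 h settle, then compound 24 h at 37 °C. Luminescence after 10 min with Amplite reagent.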
ELG1 genotox = inducers of genotoxicity in HEK293T ELG1-luciferase cells; HEK293T ELG1-luciferase reporter, luminescence, 16 h; Potency, µM (titrated, usually from 46 µM), without a hit: at the highest dose activity change, positive = activation, hits mostly activators; actives 1.3% (n = 330,000); also: % of control where 0% means no effect; nearly all actives have a fitted effect of over 60% in size
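Genotoxicity was scored as increased ELG1-luciferase reporter signal, measured by ONE-Glo luminescence (30 min, room temperature). Compound or vehicle exposure of the HEK293T reporter cells lasted 16 hr at 37°C.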
ELG1 DNA repair = ELG1-dependent DNA repair inhibition | HEK293T ELG1-luciferase reporter, luminescence, 16 h; DNA damage induced by 5-fluorouridine | Potency, µM (highest dose often 46.1 µM), without a hit: top-dose activity change, negative = inhibition, hits mostly inhibitors | actives 2.3% (n = 330,000) | AID 504467; also: % is scaled to controls: 0 for no effect and ±100 for the full control effect; nearly all actives have a fitted effect of over 55% in size
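Quantitative HTS, concentration-response format. 2,000 cells/well co-treated with 5-fluorouridine and compound, 16 hr in 5% CO2 at 37 °C; ONE-Glo luminescence read after 30 min.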
Rab9 prom act = Rab9 promoter activation; Huh7 Rab9 promoter-luciferase reporter, luminescence, 24 h; Potency, µM (series often up to 9.22 µM), without a hit: top-dose activation, negative = inhibition, hits mostly activators; actives 2.8% (n = 320,000); AID 485297; also: % of control where 0% means no effect; nearly all actives have a fitted effect of over 60% in size
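Cell-based reporter: Huh7 stable for Rab9 promoter-driven luciferase, plated in reduced-serum medium with 10% FBS at 1500 cells/well, compound-treated 24 h at 37 °C, luminescence read after 10 min reagent.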
Starred values were filed as active, the others as inactive; ? = inconclusive; . = not tested or not shown. The list is not random: actives were taken first. Their share in the collection is about 9.2%. Calls follow the shape of the dose curve; as a rule, active = well fitted curve in the direction sought with a large enough effect; inconclusive = small, poorly fitted or top-dose-only effect, or another doubt; inactive = no such curve, though single readings can be large; an effect the other way counts as inactive or inconclusive. Potency is read from the fitted curve at half-maximal effect.

SMILES	SMN2 splice up	FLuc modulator	NPC1 promoter act	ELG1 genotox	ELG1 DNA repair	Rab9 prom act
COc1ccc2[nH]c3c4c(ccc3c2c1)C(=O)C=CC4=O	.	?	-14%	5%	16µM*	-50%
O=C(CCCc1c[nH]c2ccccc12)NCc1ccccc1F	.	-4%	0%	6%	-7%	0%
Cc1cc(/C=C2\SC(=S)NC2=O)cc(C)c1O	.	8.5µM*	2%	16%	?	-2%
COc1ccc(-c2cc(C(=O)NC3CC3)c3ccccc3n2)cc1	.	21µM*	-4%	-1%	?	-1%
CCn1c(CN2CCCCC2)nc2cc(NC(=O)c3cccc([N+](=O)[O-])c3)ccc21	.	-1%	.	.	.	.
COc1cc(-c2cc(C(=O)NCc3ccc(S(N)(=O)=O)cc3)c3ccccc3n2)cc(OC)c1OC	.	-13%	-2%	-20%	13µM*	3%
O=C(c1ccco1)N1CCC2(CC1)CN(Cc1cc(C(F)(F)F)cc(C(F)(F)F)c1)C2	-36%	.	.	.	.	.
Cc1ccc(NC(=O)c2nnn(Cc3cccc(C(F)(F)F)c3)c2N)c(C)c1	-18%	-1%	.	.	.	.
COc1cc(-c2cc(C(=O)Nc3ccc(N4CCOCC4)cc3)c3ccccc3n2)cc(OC)c1OC	.	?	-1%	-17%	8.2µM*	-2%
O=C(NCC1CCN(c2ccc(S(=O)(=O)N3CCOCC3)cc2)CC1)Nc1ccccc1	.	0%	-2%	-9%	15µM*	-1%
CC(=O)N1CCC(C(=O)NC2CCCc3c2cnn3-c2cc(F)cc(F)c2)CC1 (stereo not drawn)	.	2%	0%	5%	1%	-5%
CC(C)(C)c1ccc(C(=O)Nc2ccccc2Cl)cc1	.	1.9µM*	0.79µM*	0%	?	0.71µM*
Cc1ccc2[nH]c(=O)c3cc(C(=O)N(C)c4ccc(Br)cc4)sc3c2c1	12%	1%	.	.	.	.
CCOC(=O)C1CCCN(C(=O)c2cc(-c3ccccc3)nc3ccccc23)C1 (stereo not drawn)	-6%	?	-1%	2%	?	-1%
CC(=O)c1ccc(NC(=O)c2noc3c2CCCCC3)cc1	8.9µM*	7.6µM*	1.1µM*	2.9µM*	?	2µM*
CC1(C)C[C@H](O)[C@]2(CO)[C@H](O)C[C@]3(C)C(=CCC4[C@@]5(C)CC[C@H](O)C(C)(C)C5CC[C@]43C)[C@@H]2C1 (stereo partly drawn)	.	.	.	?	17%	.
Cc1cc2ncn(C(=O)c3cc(-c4ccccc4)nc4ccccc34)c2cc1C	0%	?	0%	1%	1%	1%
CCOC(=O)Cc1ccc(NC(=O)N2CCOc3ccc(C)cc32)cc1	.	3%	.	.	.	.
C/C(=N/NC(=O)c1ccc(C)s1)c1cccnc1	.	19µM*	26%	?	?	?
CN(C)c1ccc(C(C#N)c2ccccc2)nn1 (stereo not drawn)	6%	-4%	3.2µM*	1%	?	1.4µM*
COc1ccc(OC)c(C(=O)NC(CC(N)=O)c2ccc(N3CCCCCC3)c([N+](=O)[O-])c2)c1 (stereo not drawn)	.	-1%	-2%	-2%	4%	-3%
COc1cc2c(cc1OC)CN(c1nc(-c3cccnc3)nc3ccccc13)CC2	17%	-16%	0%	-17%	9.2µM*	4%
Nc1cc(C(=O)OCC(=O)N2CCOCC2)ccc1Cl	.	?	21%	?	?	?
C1=Nc2ccccc2CN1c1ccccc1	7.9µM*	15µM*	?	?	?	?
Cc1nc2ccc(C(=O)OCc3nnc(-c4ccccc4)o3)cc2nc1C	.	-15%	-2%	-1%	3%	1%
CC(C)(C)c1ccc(OCCC(=O)OCC(=O)N2c3ccccc3NC(=O)C2(C)C)cc1	.	?	-3%	2%	9%	-1%
Cn1nc(C(=O)Nc2nc(-c3ccccn3)cs2)c2ccccc2c1=O	.	-4%	-3%	-4%	?	1%
